Assay [1] is described as follows: compounds binding Alexa647 anti-His antibody – biochemical, small-molecule microarray, 635 nm fluorescence, artefact control for SMM control protein annotation, primary screen (AID 1128).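 Further: score merges feature fluorescence with signal-to-noise for each printed compound spot.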 The note with it: higher = more signal.
The subject of assay [2] is Human papillomavirus type 1a E7 protein (residues 1-88). Put plainly: HPV1a E7 small-molecule binders, primary screen, biochemical, small-molecule microarray, residues 1-88, 635 nm (AID 1129). The note with it: small-molecule microarray binding, fluorescence 635 nm; higher = more signal.
Assay [3] has as its target Focal adhesion kinase 1 (Homo sapiens) (UniProt Q05397). The assay is described as follows: PTK2 protein binding on printed compound slides – biochemical, small-molecule microarray, 635/667 nm fluorescence, BSA, DTT, primary screen (AID 1130).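 Further: composite of spot emission at 667 nm and signal to noise over triplicate slides.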 The note with it: 635 nm fluorescence, higher = more signal.
Assay [4] relates to Fibrinogen (Alexa647-labelled). The assay is described as follows: Alexa647-fibrinogen binding to printed small molecules – biochemical, small-molecule microarray, 635/667 nm fluorescence, artefact control for SMM control-protein annotation, profiling panel (AID 1131).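 Further: z-score merges 667 nm fluorescence with per-spot signal-to-noise over triplicate slides.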 To be noted: fibrinogen-A647 binding fluorescence, higher = more signal.
For assay [5], the target named is Follistatin (Homo sapiens) (UniProt P19883). The assay is described as follows: FST protein binding to printed compounds – biochemical, small-molecule microarray, 635/667 nm fluorescence, primary screen (AID 1132). To be noted: 635 nm fluorescence, higher = more signal.
Assay [6] deals with Fibroblast growth factor 2 (Homo sapiens) (UniProt P09038). Put plainly: basic fibroblast growth factor binding to printed compounds – biochemical, small-molecule microarray, 635/667 nm fluorescence, primary screen (AID 1133). The note with it: FGF2, fluorescence 635/667, higher = more signal.
Assay [7] can be described thus: JC-1 mitochondrial potential readout, lung cancer cells – cell-based, A549, JC-1 fluorescence, basal, 24 h, 100 nL, profiling panel (AID 1138).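 Further: A549 lung adenocarcinoma cells under basal conditions with no added stimulus; test concentration not given here.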 To be noted: higher = more signal.
The next assay deals with Lefty1. The assay is described as follows: Lefty1 protein binding to printed compounds – biochemical, small-molecule microarray, 635/667 nm fluorescence, primary screen (AID 1139). To be noted: fluorescence 635/667, higher = more signal.
The test system of assay [8] is wheat germ agglutinin (Triticum aestivum), Alexa647-labelled. Put plainly: Alexa647-WGA lectin binding to printed small molecules – biochemical, small-molecule microarray, 635/667 nm fluorescence, artefact control for SMM control-protein annotation, profiling panel (AID 1140).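 Further: score merges 667 nm feature emission with signal to noise over triplicate slides.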 The note with it: WGA-A647 binding, 635 nm fluorescence, higher = more signal.
The target of assay [9] is Luciferin 4-monooxygenase (Photinus pyralis) (UniProt P08659). Put plainly: inhibition of purified Photinus pyralis luciferase – biochemical, luminescence, purified enzyme, 2006 set, primary screen (AID 1141).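 Further: cell-free assay with purified firefly luciferase at 100 ng per well in PBS; test concentration not given here.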 The note with it: purified firefly luciferase, SteadyGlo luminescence, 30 min; higher = more signal, called active from +8 up or from −8 down.
Assay [10] deals with Wnt5a (protein binding on small-molecule microarray). Put plainly: small molecules binding Wnt5a protein – biophysical, small-molecule microarray, 635/667 nm fluorescence, primary screen (AID 1142).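 Further: fluorescence read at 667 nm with signal to noise per printed feature.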 The note with it: 635 nm fluorescence, higher = more signal.
Assay [11] is described as follows: ATP-based viability of Huh7 replicon cells – cell-based, CellTiter-Glo luminescence, basal, 48 h, cytotoxicity control for HCV replication inhibitor project, primary screen (AID 1143).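 Further: Huh7 hepatoma cells carrying a hepatitis C replication reporter with no stimulus; test concentration not given here.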 To be noted: higher = more signal, called active from +8 up or from −8 down. Background: In antiviral work, replicon cells carry a viral genome segment that copies itself.
Assay [12] can be described thus: Pseudomonas biofilm growth suppression – PAO1 strain, BacTiter-Glo luminescence, LB-PBS, primary screen (AID 1144). To be noted: P. aeruginosa PAO1 biofilm, 12 h, higher = more signal.
The nature of assay [13]: basal CRE-LacZ reporter activity in PC12 – cell-based, unstimulated, primary screen (AID 1145). The note with it: no forskolin, luminescence, 4.5 h, higher = more signal, called active from +8 up or from −8 down.
Assay [14] can be described thus: forskolin-driven CRE-LacZ activity in PC12 – cell-based, CRE-LacZ reporter, forskolin-stimulated, primary screen (AID 1146).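 Further: PC12 cells with 6xCRE LacZ reporter stimulated by forskolin 10 µM; beta-galactosidase reporter signal reflecting CREB driven transcription.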 To be noted: luminescence, 4.5 h, higher = more signal, called active from +8 up or from −8 down.
Assay [15] addresses Streptavidin (Streptomyces avidinii) (UniProt P22629). The assay is described as follows: compounds binding control protein streptavidin – biophysical, small-molecule microarray, 635/667 nm fluorescence, artefact control for SMM compound annotation, primary screen (AID 1147).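 Further: signal reflects streptavidin binding to arrayed compounds as a control protein.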 To be noted: higher = more signal.
Assay [16] is described as follows: probe aInhba binding on compound microarray – biochemical, small-molecule microarray, 635/667 nm fluorescence, primary screen (AID 1148).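 Further: score merges 667nm spot fluorescence with signal-to-noise for antibody binding to printed compounds.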 The note with it: higher = more signal.
Assay [17] deals with Torsin-1A (Homo sapiens) (UniProt O14656). Put plainly: TOR1A wild-type binding on microarray – cell lysate, small-molecule microarray, lysate, 635/667 nm, primary screen (AID 1149). To be noted: COS7 hTOR1A-WT lysate, 635 nm fluorescence, higher = more signal.
For assay [18] the target is unchanged. Put plainly: torsin A mutant lysate binding on microarrays – cell lysate, small-molecule microarray, COS7 lysate, 635/667 nm fluorescence, primary screen (AID 1150).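 Further: score pools 667 nm emission and signal to noise measuring lysate protein binding.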 The note with it: COS7 hTOR1A mutant lysate, 635 nm fluorescence, higher = more signal.
For assay [19], the system named is Sonic hedgehog protein (Shh). The assay is described as follows: Sonic hedgehog microarray binding compounds – biochemical, small-molecule microarray, 635/667 nm fluorescence, primary screen (AID 1151).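 Further: Shh protein binding to compounds spotted on small-molecule microarray slides; score combines spot fluorescence intensity with signal-to-noise across triplicate slides.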 The note with it: 635 nm fluorescence, higher = more signal.

Our source for the composite z-score and z-score values is PubChem BioAssay.

The source made the active and inactive calls. Unless noted, how the calls were made is not given here.

Sequence of Follistatin (Homo sapiens) (P19883 whole entry, looked up): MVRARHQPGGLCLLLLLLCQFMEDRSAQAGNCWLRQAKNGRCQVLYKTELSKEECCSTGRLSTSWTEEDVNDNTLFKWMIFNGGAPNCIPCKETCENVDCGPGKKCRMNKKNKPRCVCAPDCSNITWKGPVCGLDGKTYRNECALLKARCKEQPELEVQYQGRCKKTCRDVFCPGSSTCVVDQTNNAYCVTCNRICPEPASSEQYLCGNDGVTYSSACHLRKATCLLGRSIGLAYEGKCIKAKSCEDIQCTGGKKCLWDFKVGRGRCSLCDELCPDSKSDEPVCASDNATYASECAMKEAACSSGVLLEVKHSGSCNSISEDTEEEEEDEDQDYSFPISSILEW
Sequence of Focal adhesion kinase 1 (Homo sapiens) (Q05397 whole entry, looked up): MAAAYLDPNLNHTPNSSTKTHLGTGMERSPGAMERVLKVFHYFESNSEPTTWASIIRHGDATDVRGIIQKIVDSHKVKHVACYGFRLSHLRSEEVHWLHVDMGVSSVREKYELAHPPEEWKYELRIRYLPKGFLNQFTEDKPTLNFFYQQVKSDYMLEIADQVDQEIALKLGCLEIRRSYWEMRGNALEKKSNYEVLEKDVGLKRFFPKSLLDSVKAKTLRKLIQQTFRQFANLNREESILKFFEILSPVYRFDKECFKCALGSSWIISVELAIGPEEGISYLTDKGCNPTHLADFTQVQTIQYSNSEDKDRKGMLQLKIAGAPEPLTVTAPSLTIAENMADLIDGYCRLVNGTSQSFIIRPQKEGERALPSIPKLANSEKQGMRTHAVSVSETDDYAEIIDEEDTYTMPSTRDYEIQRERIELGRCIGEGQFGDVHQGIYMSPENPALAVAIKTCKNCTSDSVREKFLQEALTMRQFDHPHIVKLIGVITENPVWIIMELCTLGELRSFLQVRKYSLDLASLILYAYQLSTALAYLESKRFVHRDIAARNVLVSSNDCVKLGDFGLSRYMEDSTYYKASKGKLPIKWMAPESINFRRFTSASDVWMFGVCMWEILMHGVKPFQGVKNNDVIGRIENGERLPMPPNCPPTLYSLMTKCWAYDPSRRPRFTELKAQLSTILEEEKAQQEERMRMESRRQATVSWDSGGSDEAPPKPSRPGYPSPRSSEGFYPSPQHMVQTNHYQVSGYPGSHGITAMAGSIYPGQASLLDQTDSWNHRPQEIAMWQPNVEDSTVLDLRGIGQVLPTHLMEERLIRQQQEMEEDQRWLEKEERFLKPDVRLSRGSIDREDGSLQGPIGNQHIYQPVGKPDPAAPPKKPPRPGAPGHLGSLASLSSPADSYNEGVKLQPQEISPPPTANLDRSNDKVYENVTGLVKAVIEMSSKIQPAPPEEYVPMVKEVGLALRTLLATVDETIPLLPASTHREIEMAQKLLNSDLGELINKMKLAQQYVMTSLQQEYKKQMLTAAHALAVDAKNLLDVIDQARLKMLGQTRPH
Sequence of Torsin-1A (Homo sapiens) (O14656 whole entry, looked up): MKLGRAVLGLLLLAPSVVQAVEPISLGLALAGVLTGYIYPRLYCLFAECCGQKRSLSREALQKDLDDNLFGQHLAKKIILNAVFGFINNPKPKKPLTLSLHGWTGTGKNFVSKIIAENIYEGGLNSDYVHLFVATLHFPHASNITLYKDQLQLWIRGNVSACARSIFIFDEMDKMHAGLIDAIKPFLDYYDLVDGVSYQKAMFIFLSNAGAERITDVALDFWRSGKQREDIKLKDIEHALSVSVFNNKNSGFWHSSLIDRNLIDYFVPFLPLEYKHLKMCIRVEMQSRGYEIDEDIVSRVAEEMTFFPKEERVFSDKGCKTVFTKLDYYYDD
Sequence of Streptavidin (Streptomyces avidinii) (P22629 whole entry, looked up): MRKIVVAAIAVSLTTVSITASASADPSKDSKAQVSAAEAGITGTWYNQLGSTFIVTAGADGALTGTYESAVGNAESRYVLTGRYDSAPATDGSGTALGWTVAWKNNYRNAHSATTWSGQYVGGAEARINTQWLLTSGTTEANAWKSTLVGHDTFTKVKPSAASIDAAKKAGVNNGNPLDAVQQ
Sequence of Luciferin 4-monooxygenase (Photinus pyralis) (P08659 whole entry, looked up): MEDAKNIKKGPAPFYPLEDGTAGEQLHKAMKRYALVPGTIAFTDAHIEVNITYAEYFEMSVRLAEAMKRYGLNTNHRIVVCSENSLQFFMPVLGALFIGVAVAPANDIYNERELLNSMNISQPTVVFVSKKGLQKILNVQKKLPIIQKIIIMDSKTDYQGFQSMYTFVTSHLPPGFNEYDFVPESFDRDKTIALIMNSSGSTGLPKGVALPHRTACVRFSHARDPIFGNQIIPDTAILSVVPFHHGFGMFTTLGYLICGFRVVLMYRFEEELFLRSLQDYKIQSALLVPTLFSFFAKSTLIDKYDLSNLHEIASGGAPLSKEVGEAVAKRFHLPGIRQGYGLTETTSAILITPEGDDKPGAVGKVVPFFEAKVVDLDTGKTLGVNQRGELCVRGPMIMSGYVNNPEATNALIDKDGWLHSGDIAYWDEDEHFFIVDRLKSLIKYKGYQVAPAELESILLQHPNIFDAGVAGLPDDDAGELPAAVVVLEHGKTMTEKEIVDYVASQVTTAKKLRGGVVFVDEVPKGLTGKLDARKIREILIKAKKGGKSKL
Sequence of Fibroblast growth factor 2 (Homo sapiens) (P09038 whole entry, looked up): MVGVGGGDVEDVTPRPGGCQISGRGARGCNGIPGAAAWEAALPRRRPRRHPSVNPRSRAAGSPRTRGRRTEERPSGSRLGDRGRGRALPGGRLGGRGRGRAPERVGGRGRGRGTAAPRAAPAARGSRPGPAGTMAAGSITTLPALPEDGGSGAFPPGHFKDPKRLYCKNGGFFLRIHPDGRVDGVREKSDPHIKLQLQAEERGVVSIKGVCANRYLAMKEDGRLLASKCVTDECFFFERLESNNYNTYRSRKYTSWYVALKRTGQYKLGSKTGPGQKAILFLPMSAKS

For `COc1cc(OC)c(C(O)C2C=CC3C(=O)N(C)C(=O)C3N2NC(=O)OC(C)(C)C)cc1Br` (stereo not given), the composite z-score amounted to 0.476 in assay [1]; 1.29 in assay [2]; 0.776 in [3]; 1.03 in [4]; 1.25 in [5]; 0.128 in assay [6]. Besides, the composite z-score in the assay on Lefty1 is 0.42; in assay [8] it was 1.23; in assay [10] it was 0.326; in [15] it was 1.25; in assay [16], 0.194; with Torsin-1A (Homo sapiens) [17], 0.443. Further, the results for the composite z-score (with Torsin-1A (Homo sapiens) [18]; in assay [19]) were 0.315 and 0.568, respectively. The z-score in [7] is -0.942; in assay [9] it was -0.996 (inactive); in assay [11], 0.558 (inactive); in assay [12], -0.224 (inactive); in assay [13], 1.2 (inactive); in [14] it was 0.922 (inactive).

For `CC(CO)N1C(=O)[C@@H]2[C@H]3C(=O)OCC=C[C@H]3OC23C=CCN(C(C)(C)C)C(=O)[C@@H]13` (stereo not given in full), the composite z-score in assay [1] was -1.15; in [2], -0.833; in [3] it was -0.367; in [4], -0.591; in [5], -0.187; in [6] it was -0.0701. The composite z-score with Lefty1 was -0.114; in assay [8], -0.104; in assay [10], -0.329; in [15], 0.769; in assay [16], -0.154; with Torsin-1A (Homo sapiens) [17], -1.5. Moreover, the values for the composite z-score (with Torsin-1A (Homo sapiens) [18]; in [19]) were -0.163 and -0.405, respectively. Also, the z-score was -0.28 in assay [7]; -0.069 (inactive) in assay [9]; -0.304 (inactive) in assay [11]; 1.15 (inactive) in [12]; -0.354 (inactive) in assay [13]; -0.304 (inactive) in assay [14].

For the compound `COc1ccc(C#Cc2ccc3c(c2)[C@]2(C(=O)N3)[C@H](c3ccc(O)cc3)N3[C@H](c4ccccc4)[C@H](c4ccccc4)OC(=O)[C@H]3[C@@H]2C(=O)O)cc1`, the composite z-score is 2.03 in assay [1]; 1.06 in assay [2]; 0.324 in [3]; 0.457 in [4]; 0.127 in assay [5]; -0.218 in [6]. The composite z-score with Lefty1 was -0.211; in [8], -0.178; in assay [10] it was 0.136; in assay [15] it was 0.942; in assay [16], 0.11; with Torsin-1A (Homo sapiens) [17], 0.0897. Besides, the composite z-score with Torsin-1A (Homo sapiens) [18] is 0.721; in assay [19] it was 0.248. Moreover, the z-score in [7] was -2.05; in assay [9], -1.37 (inactive); in [11], -4.66 (inactive); in assay [12] it was -1.04 (inactive); in assay [13], 0.478 (inactive); in assay [14], -0.478 (inactive).

`CN(C)C(=O)[C@@]1(CCS(=O)(=O)c2ccccc2)N=C(c2ccc(OCCCO)cc2)O[C@H]1c1ccccc1`: the composite z-score in assay [1] was 2.36; in assay [2] it was 1.23; in assay [3], 0.365; in [4], 0.983; in assay [5], 1.02; in assay [6] it was -0.663. In addition, the composite z-score with Lefty1 was -0.502; in assay [8] it was 1.18; in [10], 0.543; in assay [15], 0.926; in [16], 0.0155; with Torsin-1A (Homo sapiens) [17] it was 1.05. The composite z-score in the assay with Torsin-1A (Homo sapiens) [18] was 0.548; in [19], -1.01. Moreover, the z-score was 0.635 in assay [7]; -0.525 (inactive) in [9]; -3.07 (inactive) in [11]; 1.02 (inactive) in [12]; 0.652 (inactive) in [13]; -0.481 (inactive) in [14].

In the case of `CN(C)c1ccc(C(O)C2C=CC3C(=O)N(c4ccccc4)C(=O)C3N2Nc2ccc([N+](=O)[O-])cc2)cc1` (stereo not given), the composite z-score in [1] is 1.35; in assay [2] it was 1.19; in [3] it was -0.165; in assay [4], 0.979; in assay [5] it was 1.01; in [6], -0.181. Also, the composite z-score in the assay on Lefty1 was 0.149; in [8] it was 0.623; in [10] it was 0.0074; in [15] it was 0.769; in assay [16], -0.0736; with Torsin-1A (Homo sapiens) [17] it was 0.603. In addition, the composite z-score was 0.377 with Torsin-1A (Homo sapiens) [18] and -0.13 in assay [19]. The z-score in assay [7] is -0.621; in assay [9], -0.421 (inactive); in assay [11] it was -0.619 (inactive); in assay [12] it was 0.108 (inactive); in assay [13], 0.49 (inactive); in assay [14], -0.464 (inactive).
